From PubChem BioAssay (NCI) come the findings set out here.

This is part of a sample that, as a whole, favours compounds with a hit. Of some 79,000 tested, about 15% had one in any assay. Values without a mark were called inactive. Calls of active or inactive are those of the source. Cut-off read from the data, not from the text of the source: active = growth inhibition above about 70%; inactive = the rest.

Experiment [1] is described as follows: NCI Yeast Anticancer Drug Screen. Data for the rad50 strain (AID 155).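 Note: 0% = growth of vehicle-only cultures of the same strain.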 The note with it: S. cerevisiae rad50 strain growth inhibition, stronger effect = higher value. Summed up:
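Relative growth inhibition (compound vs vehicle) was measured in yeast with a defined repair-gene alteration.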

The nature of experiment [2]: NCI Yeast Anticancer Drug Screen. Data for the mec2-1 strain (AID 157). The note with it: S. cerevisiae mec2-1 strain, stronger effect = higher value. The method, boiled down:
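Vehicle-treated cultures served as reference for growth inhibition of compound-exposed mec2-1 yeast.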

Experiment [3] in a line: NCI Yeast Anticancer Drug Screen. Data for the sgs1 mgt1 strain (AID 161).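 Note: 0% = growth of cultures given vehicle only.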 The note with it: S. cerevisiae sgs1 mgt1 strain, stronger effect = higher value. The method, boiled down:
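Test agents were incubated with a DNA-repair-mutant yeast strain. Growth was then read and compared against vehicle-treated controls.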

The nature of experiment [4]: NCI Yeast Anticancer Drug Screen. Data for the cln2 rad14 strain (AID 165).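 Note: 0% = growth equal to vehicle treated cultures.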 The note with it: S. cerevisiae cln2 rad14 strain, stronger effect = higher value. Summed up: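 Each compound was tested on cln2 rad14 yeast. Inhibition of growth was calculated against vehicle-exposed controls.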
A short description of experiment [5]: NCI Yeast Anticancer Drug Screen. Data for the bub3 strain (AID 167). As to conditions: S. cerevisiae bub3 mutant strain, stronger effect = higher value. Summed up:
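Screening used yeast with an engineered genetic alteration affecting cell cycle control. Compound-exposed cultures were compared with vehicle cultures, and reduced growth was taken as inhibition.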

Experiment [6] can be described thus: NCI Yeast Anticancer Drug Screen. Data for the mlh1 rad18 strain (AID 175). The note with it: S. cerevisiae mlh1 rad18 strain growth inhibition, stronger effect = higher value. The method, boiled down:
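Vehicle-treated cultures served as the reference for growth inhibition in a yeast strain carrying DNA damage repair alterations exposed to each compound.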

The mark [7] stands for this setting: at 5.0 µM (retest, dose inferred, filed as 0.5).
The mark [8] stands for this setting: at 50.0 µM (retest, dose inferred, filed as 5.0).

Take `CCC[CH2][Sn]1([CH2]CCC)[O]CC[S]1`: the growth inhibition in experiment [1] (setting [7]) was 83% (active); in experiment [1] (setting [8]), 99% (active); in experiment [1] (at 50.0 µM) it was 99.1% (active); in experiment [2] (setting [7]), 87% (active); in experiment [2] (setting [8]), 99% (active); in experiment [2] (at 50.0 µM), 99% (active). In addition, the growth inhibition is 81% (active) in experiment [3] (setting [7]); 99% (active) in experiment [3] (setting [8]); 98.2% (active) in experiment [3] (at 50.0 µM); 78% (active) in experiment [4] (setting [7]); 99% (active) in experiment [4] (setting [8]); 97.3% (active) in experiment [4] (at 50.0 µM). Moreover, the growth inhibition was 87% (active) in experiment [5] (setting [7]); 99% (active) in experiment [5] (setting [8]); 96.1% (active) in experiment [5] (at 50.0 µM); 84% (active) in experiment [6] (setting [7]); 99% (active) in experiment [6] (setting [8]); 99.2% (active) in experiment [6] (at 50.0 µM).

Take `CC(C)C1(NC(=O)C2C=C3c4cccc5[nH]cc(c45)CC3N(C)C2)OC2(O)C3CCCN3C(=O)C(Cc3ccccc3)N2C1=O` (configuration not stated): the growth inhibition in experiment [1] (setting [7]) is 0%; in experiment [1] (setting [8]), 94% (active); in experiment [1] (at 50.0 µM), 96.2% (active); in experiment [2] (setting [7]) it was -47%; in experiment [2] (setting [8]) it was 92% (active); in experiment [2] (at 50.0 µM) it was 97.1% (active). The growth inhibition was -2% in experiment [3] (setting [7]); 89% (active) in experiment [3] (setting [8]); 98.2% (active) in experiment [3] (at 50.0 µM); -8% in experiment [4] (setting [7]); 95% (active) in experiment [4] (setting [8]); 94.5% (active) in experiment [4] (at 50.0 µM). Further, the growth inhibition in experiment [5] (setting [7]) was -4%; in experiment [5] (setting [8]), 95% (active); in experiment [5] (at 50.0 µM) it was 96.8% (active); in experiment [6] (setting [7]) it was -2%; in experiment [6] (setting [8]), 97% (active); in experiment [6] (at 50.0 µM), 97% (active).

Take `OC(c1cc2c(c3ccccc13)CCCC2)C1CCCCN1` (configuration not stated): the growth inhibition in experiment [1] (setting [7]) is -4%; in experiment [1] (setting [8]), 17%; in experiment [1] (at 50.0 µM), 64.5%; in experiment [2] (setting [7]), -1%; in experiment [2] (setting [8]), 12%; in experiment [2] (at 50.0 µM), 42.4%. Besides, the growth inhibition was 3% in experiment [3] (setting [7]); 47% in experiment [3] (setting [8]); 68% in experiment [3] (at 50.0 µM); 1% in experiment [4] (setting [7]); 21% in experiment [4] (setting [8]); 79.7% (active) in experiment [4] (at 50.0 µM). For the same compound, the growth inhibition in experiment [5] (setting [7]) is 0%; in experiment [5] (setting [8]), 18%; in experiment [5] (at 50.0 µM) it was 59%; in experiment [6] (setting [7]), 0%; in experiment [6] (setting [8]), 41%; in experiment [6] (at 50.0 µM), 95.5% (active).

`Nc1c(Cl)cccc1C(=O)O`: the growth inhibition was 3% in experiment [1] (setting [7]); 4% in experiment [1] (setting [8]); 54% in experiment [1] (at 50.0 µM); -2% in experiment [2] (setting [7]); 0% in experiment [2] (setting [8]); 26.8% in experiment [2] (at 50.0 µM). Moreover, the growth inhibition in experiment [3] (setting [7]) was 1%; in experiment [3] (setting [8]), 6%; in experiment [3] (at 50.0 µM), 45.7%; in experiment [4] (setting [7]), -4%; in experiment [4] (setting [8]), -7%; in experiment [4] (at 50.0 µM), 13.4%. The growth inhibition in experiment [5] (setting [7]) is 3%; in experiment [5] (setting [8]), 1%; in experiment [5] (at 50.0 µM), 23.9%; in experiment [6] (setting [7]), 2%; in experiment [6] (setting [8]), 5%; in experiment [6] (at 50.0 µM) it was 34.9%.

`O=[N+]([O-])c1cccc(N=Cc2ccc(N(CCCl)CCCl)cc2)c1`: the growth inhibition was 4% in experiment [1] (setting [7]); 53% in experiment [1] (setting [8]); 66% in experiment [1] (at 50.0 µM); 2% in experiment [2] (setting [7]); 64% in experiment [2] (setting [8]); 21.9% in experiment [2] (at 50.0 µM). Besides, the growth inhibition is 3% in experiment [3] (setting [7]); 63% in experiment [3] (setting [8]); 44.4% in experiment [3] (at 50.0 µM); 2% in experiment [4] (setting [7]); 54% in experiment [4] (setting [8]); 26.1% in experiment [4] (at 50.0 µM). Moreover, the growth inhibition in experiment [5] (setting [7]) was 3%; in experiment [5] (setting [8]), 74% (active); in experiment [5] (at 50.0 µM) it was 8%; in experiment [6] (setting [7]), 7%; in experiment [6] (setting [8]), 74% (active); in experiment [6] (at 50.0 µM) it was 60%.

For the compound `CCCCN1C(=O)C2C(C1=O)C1(Cl)C(Cl)=C(Cl)C2(Cl)C1(Cl)Cl` (configuration not stated), the growth inhibition is 17% in experiment [1] (setting [7]); 98% (active) in experiment [1] (setting [8]); 95.3% (active) in experiment [1] (at 50.0 µM); 17% in experiment [2] (setting [7]); 99% (active) in experiment [2] (setting [8]); 96% (active) in experiment [2] (at 50.0 µM). Besides, the growth inhibition in experiment [3] (setting [7]) is 11%; in experiment [3] (setting [8]), 98% (active); in experiment [3] (at 50.0 µM), 98.9% (active); in experiment [4] (setting [7]) it was 13%; in experiment [4] (setting [8]), 98% (active); in experiment [4] (at 50.0 µM), 99% (active). Further, the growth inhibition in experiment [5] (setting [7]) is 3%; in experiment [5] (setting [8]), 98% (active); in experiment [5] (at 50.0 µM), 76.5% (active); in experiment [6] (setting [7]), 21%; in experiment [6] (setting [8]) it was 98% (active); in experiment [6] (at 50.0 µM), 76.7% (active).

Consider `CN(C)CC(Cl)CCl` (configuration not stated), for which the growth inhibition in experiment [1] (setting [7]) is 19%; in experiment [1] (setting [8]), 86% (active); in experiment [1] (at 50.0 µM), 88.9% (active); in experiment [2] (setting [7]), -1%; in experiment [2] (setting [8]), 71% (active); in experiment [2] (at 50.0 µM), 80.2% (active). Moreover, the growth inhibition was 14% in experiment [3] (setting [7]); 75% (active) in experiment [3] (setting [8]); 43.5% in experiment [3] (at 50.0 µM); -4% in experiment [4] (setting [7]); 64% in experiment [4] (setting [8]); 55.9% in experiment [4] (at 50.0 µM). Also, the growth inhibition is -8% in experiment [5] (setting [7]); 8% in experiment [5] (setting [8]); 9.25% in experiment [5] (at 50.0 µM); 15% in experiment [6] (setting [7]); 82% (active) in experiment [6] (setting [8]); 49.5% in experiment [6] (at 50.0 µM).

Consider `C/C(=N\N)C(CN1CCCCC1)C(c1ccccc1)c1c(O)c2ccccc2oc1=O` (configuration not stated), for which the growth inhibition is 3% in experiment [1] (setting [7]); 3% in experiment [1] (setting [8]); 79.8% (active) in experiment [1] (at 50.0 µM); 1% in experiment [2] (setting [7]); 1% in experiment [2] (setting [8]); 63.8% in experiment [2] (at 50.0 µM). Also, the growth inhibition is 3% in experiment [3] (setting [7]); 3% in experiment [3] (setting [8]); 81.7% (active) in experiment [3] (at 50.0 µM); 4% in experiment [4] (setting [7]); 4% in experiment [4] (setting [8]); 74% (active) in experiment [4] (at 50.0 µM). The growth inhibition in experiment [5] (setting [7]) is 3%; in experiment [5] (setting [8]) it was 3%; in experiment [5] (at 50.0 µM), 76.3% (active); in experiment [6] (setting [7]), 8%; in experiment [6] (setting [8]) it was 8%; in experiment [6] (at 50.0 µM), 80% (active).

Turning to `CC(=O)O[C@H]1CC[C@H]2[C@@H]3CC[C@H]4CC(=O)CC[C@@H]4[C@H]3CC[C@]12C`, the growth inhibition in experiment [1] (setting [7]) was -2%; in experiment [1] (setting [8]), -19%; in experiment [1] (at 50.0 µM), 11%; in experiment [2] (setting [7]) it was -2%; in experiment [2] (setting [8]), -9%; in experiment [2] (at 50.0 µM), 10.8%. The growth inhibition in experiment [3] (setting [7]) was -2%; in experiment [3] (setting [8]), -10%; in experiment [3] (at 50.0 µM), 88.6% (active); in experiment [4] (setting [7]) it was -14%; in experiment [4] (setting [8]), -6%; in experiment [4] (at 50.0 µM) it was 1.15%. Besides, the growth inhibition in experiment [5] (setting [7]) is 4%; in experiment [5] (setting [8]) it was 7%; in experiment [5] (at 50.0 µM) it was 61.5%; in experiment [6] (setting [7]), -1%; in experiment [6] (setting [8]), -7%; in experiment [6] (at 50.0 µM) it was -1.35%.
